Only some compounds are listed: those with a hit (about 5% of all), similar ones and a draw of the others.
ALR H2O2 inh: human ALR oxidase inhibition via reduced H2O2 | P55789 | purified ALR, DTT oxidation, H2O2 HRP-luminol luminescence | inhibition, % (concentration not given with the values) | 3.8% of 290,000 active;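 active = mean replicate inhibition above about 79%, with every replicate also reaching it, limit read from the data; inconclusive = only one of the two criteria met; inactive = mean below limit and not every replicate reaching it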
Target sequence (P55789 whole entry, looked up): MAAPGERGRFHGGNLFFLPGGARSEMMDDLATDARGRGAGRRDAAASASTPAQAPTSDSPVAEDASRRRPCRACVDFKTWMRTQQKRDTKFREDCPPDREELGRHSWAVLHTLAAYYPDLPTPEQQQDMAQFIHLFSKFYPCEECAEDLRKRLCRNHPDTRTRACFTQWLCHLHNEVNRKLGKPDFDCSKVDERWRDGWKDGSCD
PREPL inh: human PREPL enzyme inhibition | Q4J6C6 | recombinant PREPL, fluorescence polarization activity-based probe | inhibition, % at 5.96 µM | 0.68% of 320,000 active | AID 2751; in the data active = inhibition above about 43%;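 also: 0% = enzyme with DMSO and 100% = wells lacking enzyme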
AI-2 QS modul: Vibrio harveyi AI-2 quorum sensing modulation. activity change, % at 7.5 µM. 0.4% of 300,000 active. AID 2094. Vibrio harveyi JMH597 AI-2 luminescence/OD600 ratio, 9 h; active compounds read low; strain lacks LuxN and CqsS sensors; 0 = neutral-control median; in the data active = activity change below about -75%, passing the limit was not always enough; inconclusive = no clear call, values can overlap the other calls;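 also: luminescence divided by OD600 gain over 9 h not by final OD600 alone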
CHT block: human CHT choline transport inhibition; Q9GZV3; CHT-expressing cells, membrane potential dye, choline response; active compounds read low; B-score at 10 µM; 0.86% of 310,000 active;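 active = B-score over 3 SD under the library average, and starting fluorescence ratio not unusually high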;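 also: choline stimulus applied at its EC90 after an EC20 pre-addition; B-score computed on integrated fluorescence ratio after choline addition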
CHT allo act: allosteric activators of human choline transporter CHT; B-score at 10 µM; 0.49% of 310,000 active; CHT-expressing cells, membrane potential dye, choline EC20; active compounds read high; LV-AA mutant CHT in HEK293 cells;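 active = initial fluorescence not abnormally high and integrated response B-score, plate-corrected, over 3 SD above library mean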
JMH597 growth: retest Vibrio harveyi JMH597 growth inhibition; 1% of 750 active; growth inhibition, % at 7.5 µM; OD600 absorbance, 9 h; lacks LuxN and CqsS sensors; shares compounds with AI-2 QS modul;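 active = every replicate shows growth inhibition above 50%; inconclusive = at least half, but not all, replicates pass that cutoff; inactive = fewer than half of replicates pass it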
BB721 lum counter: retest counter-screen: BB721 constitutive quorum sensing luminescence decrease. Vibrio harveyi BB721 luminescence, 9 h. inhibition, % at 7.5 µM. shares compounds with AI-2 QS modul. 95% of 750 active;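 active = inhibition above about 80% in every replicate, not just on average, limit read from the data; inconclusive = at least half of replicates past the limit, but not all; inactive = fewer than half of replicates past the limit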
BB721 growth rt: retest: blocks Vibrio harveyi BB721 growth | shares compounds with AI-2 QS modul | OD600 absorbance, 9 h | growth inhibition, % at 7.5 µM | 3% of 750 active;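 active = every replicate shows growth inhibition above 50%; inconclusive = at least half but not all replicates above 50% inhibition; inactive = under half of replicates above 50% inhibition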
AI-2 QS JMH597: Vibrio harveyi AI-2 signaling luminescence modulation – JMH597 strain, confirmation; shares compounds with AI-2 QS modul; Vibrio harveyi JMH597 AI-2 quorum sensing luminescence, 9 h; luxN and CqsS knockout, AI-2 only; inhibition, % at 7.5 µM; 97% of 750 active;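 active = every replicate shows more than 75% inhibition of signal versus neutral control wells; inconclusive = half to three quarters of replicates exceed 75% inhibition; inactive = fewer than half of replicates exceed 75% inhibition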
Active calls of the source: *; i = inactive; u = inconclusive; x = no result shown.

SMILES	ALR H2O2 inh	PREPL inh	AI-2 QS modul	CHT block	CHT allo act	JMH597 growth	BB721 lum counter	BB721 growth rt	AI-2 QS JMH597
CC1=CC2=NC(=O)/C(=C\c3cc(C)n(-c4ccccc4F)c3C)C(=N)N2O1	-5.3	-16.7	23.5	i	i	x	x	x	x
CCC(Sc1nc(C)cc(=O)[nH]1)C(=O)Nc1sc2c(c1C#N)CCCC2 (centres undefined)	9.9	1.1	10.6	i	i	x	x	x	x
CCCSc1nnc(NC(=O)CSc2sc3c(O)cc(=O)[nH]c3c2C#N)s1	u	39.9	19.8	i	i	x	x	x	x
O=C(/C=C/c1ccccc1Cl)NCc1ccccc1	-6.9	10.3	-93.7*	i	i	3.7	98.2*	16.9	98.6*
COc1ccc(CC(=O)Nc2ccc(C(N)=O)cc2)cc1	-2.9	-3.5	u	i	i	1.5	85.0*	-6.6	88.8*
Cc1cc(=O)[nH]c(SCC(=O)Nc2cccc(C(F)(F)F)c2)n1	-14.9	-3.4	16.2	i	i	x	x	x	x
S=c1[nH]nc(-c2ccc(Br)cc2)n1-c1ccc(Br)cc1	u	-2.5	14.9	i	i	x	x	x	x
COc1ccc(CC(=O)Nc2ccc(S(=O)(=O)Nc3nccs3)cc2)cc1	27.6	-8.3	u	i	i	-2.0	83.8*	3.2	89.0*
Cn1c2ccccc2n2c(=O)cc(-c3ccccc3)c(C#N)c12	x	-6.2	14.1	i	i	x	x	x	x
O=C(Cc1ccc(Cl)cc1)Nc1ccc(S(=O)(=O)Nc2ncccn2)cc1	12.4	-0.7	-92.0*	i	i	17.4	97.7*	28.1	98.8*
CCOC(=O)c1oc2ccccc2c1CN1CCN(C(=O)c2ccccc2)CC1	-2.7	-5.9	9.9	i	i	x	x	x	x
O=C1CCCC(=O)N1c1ccc(Oc2ccc(Cl)cc2)cc1	-4.5	-2.9	-83.6*	i	i	-18.0	89.0*	-37.7	92.2*
O=C1COc2ccc(C(=O)COC(=O)/C=C/c3ccc(Br)o3)cc2N1	6.0	9.5	-95.8*	i	i	11.8	98.8*	1.5	99.3*
CC1NC(C)(C)Cc2c1ccc1ccccc21 (centres undefined)	-0.4	-0.3	14.1	i	i	x	x	x	x
CCCc1cc(C(=O)Nc2ccc(F)c(Cl)c2)no1	x	1.6	-82.0*	i	i	37.6	96.4*	-77.7	96.9*
Cc1ccnc(SCC(=O)Nc2sccc2C#N)n1	-4.5	12.6	-10.9	i	i	x	x	x	x
Cc1ccc(CSc2nnc(-c3ccccn3)n2N)cc1	-1.5	14.7	u	i	i	0.2	91.4*	-20.9	94.6*
CCOC(=O)c1ccc(NC(=O)C(C)N2C(=O)c3ccccc3C2=O)cc1 (centres undefined)	-4.6	-5.5	21.2	i	i	x	x	x	x
CC(C)c1ccc(S(=O)(=O)N2CCN(C(=S)NCc3ccco3)CC2)cc1	x	-3.4	-96.3*	i	i	32.1	99.8*	-39.5	99.9*
O=C(Nc1cccc([N+](=O)[O-])c1)NC1CCCCCCC1	19.7	x	8.1	i	i	x	x	x	x
Cc1ccc(CSc2nnc(-c3cccnc3)o2)cc1	-4.3	6.2	-96.2*	i	i	25.9	99.1*	9.0	99.4*
O=C(c1ccco1)N1CCN(C(=O)c2ccc(COc3ccc4c(c3)CCC4)o2)CC1	-0.5	13.2	8.5	i	i	x	x	x	x
Cc1cc(NC(=O)Cn2nc3c(cc2=O)CCCC3)ccc1Br	-6.9	-57.2	-97.3*	i	i	10.2	99.6*	-4.3	99.8*
CC1(c2ccc(OC(F)F)cc2)NC(=O)N(CC(=O)Nc2ccc(Cl)cc2F)C1=O (centres undefined)	-4.3	-2.6	-93.9*	i	i	5.2	95.6*	-7.0	96.5*
CCCCCCOc1ccc(N2C(=O)CC(SCCN)C2=O)cc1 (centres undefined)	-3.9	-11.2	-85.4*	i	i	28.4	87.6*	6.1	95.5*
SMILES	ALR H2O2 inh	PREPL inh	AI-2 QS modul	CHT block	CHT allo act	JMH597 growth	BB721 lum counter	BB721 growth rt	AI-2 QS JMH597
CC1CCCC(NC(=O)C2N(CCCN3CCCC3)C(=O)C3C(C(=O)Nc4ccc(Cl)cc4)C4C=CC32O4)C1C (centres undefined)	-14.4	28.8	-8.7	i	i	x	x	x	x
Cc1cccc(OCc2nnc(SCC(=O)N3CC(=O)Nc4ccccc43)o2)c1	-1.9	-89.7	-93.3*	i	i	0.9	96.3*	-0.2	98.1*
Cc1cccc(OCC(=O)Nc2cc(C)ccc2O)c1	x	-0.4	-84.9*	i	i	33.6	95.6*	28.6	96.9*
COc1ccc(-c2ccc(SCC(=O)c3cccs3)nn2)cc1	36.1	-5.8	36.7	i	i	x	x	x	x
COc1ccc(C(=O)CCN2CCN(c3ccccc3OC)CC2)cc1	18.4	5.0	44.4	i	i	x	x	x	x
CCOc1ccc(NC(=O)CN2C(=O)CSC(C)C2=O)cc1 (centres undefined)	u	0.7	-78.3*	i	i	16.4	91.3*	9.6	93.3*
Nc1c(C(=O)N/N=C/c2cccnc2)oc2nc(-c3ccco3)cc(-c3ccco3)c12	-25.9	28.6	10.7	i	i	x	x	x	x
COc1cc(OC)c(OC)cc1CNC(=O)c1cc(=O)[nH]c2ccccc12	-3.0	3.2	1.3	i	i	x	x	x	x
Brc1ccc(CSc2nnc(-c3cccnc3)o2)cc1	-6.5	-0.8	-94.2*	-6.28*	i	0.5	98.4*	0.0	98.9*
CCCCc1nn2c(N)c(/C=C3\C=Nc4ccccc43)c(=O)nc2s1	37.8	9.1	33.2	i	i	x	x	x	x
Nn1c(SCc2ccc(Br)cc2)nnc1-c1cccnc1	-13.5	4.6	-86.5*	i	i	20.6	95.5*	10.9	96.4*
O=C(O)c1sc2cccc(Cl)c2c1Cl	x	1.6	46.7	i	i	x	x	x	x
C=Cn1c(C(=O)O)ccc1-c1ccc(CC)cc1	6.0	-12.4	-86.7*	i	i	26.0	16.0	10.2	99.8*
Cn1c(-c2cccc([N+](=O)[O-])c2)[n+](C)c2ccccc21	-4.4	13.6	18.0	i	i	x	x	x	x
CCOc1ccc(NC(=O)CN2C(=O)NC(C)(c3ccc(OC(F)F)cc3)C2=O)cc1 (centres undefined)	-2.1	-4.5	-92.6*	i	i	41.0	93.9*	56.8*	96.0*

Assay outcomes as filed in PubChem BioAssay.
